Laboratory results reported in PubChem BioAssay (EPA / NIEHS).
Active and inactive are the calls of the source. The calls were made as follows: active = hit-call score of the fitted dose curve at least 0.9, where 1 is the maximum; inactive = score below 0.9.

Tests used:
Details in all cases: mRNA level, 48 h; actives raise or lower the signal
[1] = read-out: Potassium channel subfamily K member 1 (KCNK1), KCNK1 (gene 3775); test: LTEA_HepaRG_KCNK1: Life Technologies and Expression Analysis (LTEA) Assay for Potassium channel subfamily K member 1 (KCNK1) using HepaRG (AID 2283511)
Summary of the method: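 KCNK1 transcript measured by TaqMan qRT-PCR against three housekeeping genes, after HepaRG cells were treated 48 h with eight half-log concentrations (top 100 uM, 0.5% DMSO). Curves fitted bidirectionally relative to vehicle.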

[2] = read-out: Keratin 19 (KRT19), KRT19 (gene 3880); test: LTEA_HepaRG_KRT19: Life Technologies and Expression Analysis (LTEA) Assay for Keratin 19 (KRT19) using HepaRG (AID 2283512)
Summary of the method: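 KRT19 transcript levels, measured by Fluidigm qRT-PCR against three housekeeping genes, are fitted for gain or loss of signal relative to DMSO. Human HepaRG cells receive test chemicals (top 100 uM, half-log steps, 0.5% DMSO) for 48 hours.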

[3] = read-out: JUN Transcription Factor, JUN (gene 3725); test: LTEA_HepaRG_JUN: Life Technologies and Expression Analysis (LTEA) Assay for JUN Transcription Factor using HepaRG (AID 2283513)
Summary of the method: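 Read-out is JUN transcript level by TaqMan qRT-PCR, normalized to ACTB, GAPDH and POLR2A, after 48 h chemical treatment of HepaRG cells. Concentration-response spanned eight half-log points up to 100 uM in 0.5% DMSO.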

[4] = read-out: Lipase C (LIPC), LIPC (gene 3990); test: LTEA_HepaRG_LIPC: Life Technologies and Expression Analysis (LTEA) Assay for Lipase C (LIPC) using HepaRG (AID 2283514)
Summary of the method: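 LIPC expression was quantified by qRT-PCR against three housekeeping genes (ACTB, GAPDH, POLR2A). Differentiated human HepaRG cells received eight half-log doses (top 100 uM, 0.5% DMSO) in duplicate for 48 h; fitting bidirectional relative to DMSO.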

[5] = read-out: Lipoprotein lipase (LPL), LPL (gene 4023); test: LTEA_HepaRG_LPL: Life Technologies and Expression Analysis (LTEA) Assay for Lipoprotein lipase (LPL) using HepaRG (AID 2283515)
Summary of the method: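 LPL transcript levels quantified by TaqMan qRT-PCR against three housekeeping genes after 48 h chemical treatment of HepaRG cells. Eight-point half-log series from 100 uM in 0.5% DMSO, tested in duplicate; bidirectional fitting versus vehicle.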

[6] = read-out: MicroRNA 122 (MIR122), gene 406906; test: LTEA_HepaRG_MIR122: Life Technologies and Expression Analysis (LTEA) Assay for MicroRNA 122 (MIR122) using HepaRG (AID 2283516); also: the transcript read is the microRNA miR-122
Summary of the method: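 Human liver HepaRG cultures receive test chemicals for 48 h at eight half-log concentrations from 100 uM. Expression is quantified by qRT-PCR with ACTB/GAPDH/POLR2A normalization and fitted bidirectionally against 0.5% DMSO.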

[7] = read-out: matrix metalloproteinase-10 (MMP10), MMP10 (gene 4319); test: LTEA_HepaRG_MMP10: Life Technologies and Expression Analysis (LTEA) Assay for matrix metalloproteinase-10 (MMP10) using HepaRG (AID 2283517)
Summary of the method: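 Expression measured by TaqMan qRT-PCR with ACTB/GAPDH/POLR2A normalisation after 48 h chemical exposure of HepaRG cells. Eight half-log concentrations, top 100 uM, 0.5% DMSO vehicle, duplicates; gain or loss fitted against vehicle.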

MYC, MYC (gene 4609) = test: LTEA_HepaRG_MYC: Life Technologies and Expression Analysis (LTEA) Assay for MYC using HepaRG (AID 2283518)
Summary of the method: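 HepaRG, ~100,000 cells/well, collagen I; 48 h plating; serum-free induction medium; 48 h dosing, duplicate, 100 uM top, half-log, 0.5% DMSO; total RNA → qRT-PCR MYC; gain/loss fit vs DMSO.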

[8] = read-out: matrix metalloproteinase-3 (MMP3), MMP3 (gene 4314); test: LTEA_HepaRG_MMP3: Life Technologies and Expression Analysis (LTEA) Assay for matrix metalloproteinase-3 (MMP3) using HepaRG (AID 2283519)
Summary of the method: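 Fluidigm-based TaqMan qRT-PCR, normalized to ACTB, GAPDH and POLR2A and fitted bidirectionally versus 0.5% DMSO, measured transcript levels. Treatment: duplicate 48 h exposures of HepaRG cells, ~100,000/well, to eight half-log concentrations topping at 100 uM.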

[9] = read-out: Paternally Expressed 10 (PEG10), PEG10 (gene 23089); test: LTEA_HepaRG_PEG10: Life Technologies and Expression Analysis (LTEA) Assay for Paternally Expressed 10 (PEG10) using HepaRG (AID 2283520);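 as to AC50: PEG10 transcript by qRT-PCR normalised to ACTB GAPDH and POLR2A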
Summary of the method: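 Human HepaRG cultures are dosed for 48 h across an eight-point half-log series starting at 100 uM, with 0.5% DMSO as vehicle and baseline. Gain or loss of PEG10 transcript is measured by qRT-PCR and fitted in both directions.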

[10] = read-out: Protein phosphatase 2A (PPP2R4), PTPA (gene 5524); test: LTEA_HepaRG_PPP2R4: Life Technologies and Expression Analysis (LTEA) Assay for Protein phosphatase 2A (PPP2R4) using HepaRG (AID 2283522)
Summary of the method: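 Cells were plated, cultured 48 h, switched to serum-free induction medium, then dosed for 48 h (8 points, max 100 uM, 0.5% DMSO). RNA was isolated and PPP2R4 expression measured by TaqMan qRT-PCR.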

[11] = read-out: solute carrier (SLC22A1), SLC22A1 (gene 6580); test: LTEA_HepaRG_SLC22A1: Life Technologies and Expression Analysis (LTEA) Assay for solute carrier (SLC22A1) using HepaRG (AID 2283524)
Summary of the method: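 Transcript level of SLC22A1 quantified by qRT-PCR (normalized to three housekeeping genes) after 48 h chemical exposure of HepaRG cells, eight concentrations up to 100 µM, half-log steps, 0.5% DMSO vehicle. Gain or loss relative to DMSO fitted bidirectionally.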

[12] = read-out: Pyruvate Dehydrogenase Kinase 4 (PDK4), PDK4 (gene 5166); test: LTEA_HepaRG_PDK4: Life Technologies and Expression Analysis (LTEA) Assay for Pyruvate Dehydrogenase Kinase 4 (PDK4) using HepaRG (AID 2283525)
Summary of the method: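 Readout is qRT-PCR of PDK4 transcript, normalized to three housekeeping genes, with bidirectional fitting against 0.5% DMSO vehicle. Differentiated HepaRG cells were treated 48 h in serum-free induction medium, duplicate wells, eight-point half-log series topping at 100 uM.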

[13] = read-out: succinate dehydrogenase complex iron sulfur subunit B (SDHB), SDHB (gene 6390); test: LTEA_HepaRG_SDHB: Life Technologies and Expression Analysis (LTEA) Assay for succinate dehydrogenase complex iron sulfur subunit B (SDHB) using HepaRG (AID 2283528)
Summary of the method: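 HepaRG, 48 h exposure, 8-pt half-log series from 100 uM in 0.5% DMSO, duplicates. Readout: SDHB mRNA by Fluidigm qRT-PCR vs housekeeping genes; bidirectional fit relative to DMSO.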

[14] = read-out: Signal transducer and activator of transcription 3 (Homo sapiens) (UniProt P40763); test: LTEA_HepaRG_STAT3: Life Technologies and Expression Analysis (LTEA) Assay for Signal transducer and activator of transcription (STAT3) using HepaRG (AID 2283529)
Summary of the method: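 STAT3 transcript quantified by qRT-PCR against three housekeeping genes (ACTB, GAPDH, POLR2A), fitted both directions relative to DMSO. HepaRG cultures exposed 48 h to eight half-log concentrations, top 100 uM, 0.5% DMSO, serum-free induction medium.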

[15] = read-out: solute carrier (SLCO1B1), SLCO1B1 (gene 10599); test: LTEA_HepaRG_SLCO1B1: Life Technologies and Expression Analysis (LTEA) Assay for solute carrier (SLCO1B1) using HepaRG (AID 2283530)
Summary of the method: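 HepaRG, serum-free induction medium, 48 h dosing, 8-pt half-log from 100 uM, 0.5% DMSO vehicle, duplicates. Readout: SLCO1B1 mRNA, qRT-PCR, ACTB/GAPDH/POLR2A normalization; up or down fit vs DMSO.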

[16] = read-out: Nuclear factor NF-kappa-B p105 subunit (Homo sapiens) (UniProt P19838); test: LTEA_HepaRG_NFKB1: Life Technologies and Expression Analysis (LTEA) Assay for Nuclear Factor Kappa B Subunit 1 (NFKB1) using HepaRG (AID 2283521)
Summary of the method: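 Differentiated human HepaRG cells were exposed for 48 h in serum-free induction medium to eight concentrations (top 100 uM, half-log steps, 0.5% DMSO), in duplicate. NFKB1 mRNA was measured by TaqMan qRT-PCR, normalized to ACTB/GAPDH/POLR2A, and fitted bidirectionally against DMSO.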

[17] = read-out: Phosphatase and tensin (PTEN), PTEN (gene 5728); test: LTEA_HepaRG_PTEN: Life Technologies and Expression Analysis (LTEA) Assay for Phosphatase and tensin (PTEN) using HepaRG (AID 2283523)
Summary of the method: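 Read-out: TaqMan qRT-PCR of PTEN transcript, normalized to three housekeeping genes, fitted in both directions against 0.5% DMSO. Differentiated human HepaRG cultures received chemicals for 48 h, eight-point half-log series topping at 100 uM.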

[18] = read-out: NAD(P)H dehydrogenase [quinone] 1 (NQO1), NQO1 (gene 1728); test: LTEA_HepaRG_NQO1: Life Technologies and Expression Analysis (LTEA) Assay for NAD(P)H dehydrogenase [quinone] 1 (NQO1) using HepaRG (AID 2283526)
Summary of the method: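 Transcript induction or suppression is quantified by qRT-PCR in human HepaRG liver cells dosed for 48 hours. Eight half-log concentrations topping at 100 uM are used, with 0.5% DMSO as vehicle and baseline.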

[19] = read-out: Nuclear factor erythroid 2-related factor 2 (Homo sapiens) (UniProt Q16236); test: LTEA_HepaRG_NFE2L2: Life Technologies and Expression Analysis (LTEA) Assay for Nuclear factor erythroid 2-related factor 2 (NFE2L2) Transcription Factor using HepaRG (AID 2283527);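 also: TaqMan qRT-PCR transcript level normalised to ACTB GAPDH and POLR2A housekeeping genes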
Summary of the method: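 NFE2L2 transcript level was read by qRT-PCR (housekeeping ACTB/GAPDH/POLR2A normalisation) after 48 h chemical treatment of HepaRG in serum-free induction medium. Duplicate 8-point half-log curves, top 100 uM, 0.5% DMSO vehicle; up- or down-regulation fitted against vehicle.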

Measured: AC50

Signal transducer and activator of transcription 3 (Homo sapiens), sequence (P40763 whole entry, looked up): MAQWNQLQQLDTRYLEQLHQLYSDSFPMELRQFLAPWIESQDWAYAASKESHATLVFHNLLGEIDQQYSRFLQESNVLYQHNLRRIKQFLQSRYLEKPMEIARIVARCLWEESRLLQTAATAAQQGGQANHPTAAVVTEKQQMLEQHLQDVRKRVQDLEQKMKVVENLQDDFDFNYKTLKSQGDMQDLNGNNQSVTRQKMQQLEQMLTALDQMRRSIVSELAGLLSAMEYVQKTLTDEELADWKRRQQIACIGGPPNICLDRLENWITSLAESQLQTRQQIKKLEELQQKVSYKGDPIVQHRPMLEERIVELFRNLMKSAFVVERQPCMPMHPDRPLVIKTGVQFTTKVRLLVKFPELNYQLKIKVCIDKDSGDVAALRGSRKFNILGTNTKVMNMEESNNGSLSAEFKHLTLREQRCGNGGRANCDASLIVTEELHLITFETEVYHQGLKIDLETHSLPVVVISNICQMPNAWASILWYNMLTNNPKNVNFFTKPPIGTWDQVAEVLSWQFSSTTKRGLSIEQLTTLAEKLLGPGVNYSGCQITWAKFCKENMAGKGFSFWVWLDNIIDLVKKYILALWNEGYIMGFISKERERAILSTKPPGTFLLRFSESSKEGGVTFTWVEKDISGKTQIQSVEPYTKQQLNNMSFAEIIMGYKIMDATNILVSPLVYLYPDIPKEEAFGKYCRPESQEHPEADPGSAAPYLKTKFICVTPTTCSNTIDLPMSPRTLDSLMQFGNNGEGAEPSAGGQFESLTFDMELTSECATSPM
Nuclear factor erythroid 2-related factor 2 (Homo sapiens), sequence (Q16236 whole entry, looked up): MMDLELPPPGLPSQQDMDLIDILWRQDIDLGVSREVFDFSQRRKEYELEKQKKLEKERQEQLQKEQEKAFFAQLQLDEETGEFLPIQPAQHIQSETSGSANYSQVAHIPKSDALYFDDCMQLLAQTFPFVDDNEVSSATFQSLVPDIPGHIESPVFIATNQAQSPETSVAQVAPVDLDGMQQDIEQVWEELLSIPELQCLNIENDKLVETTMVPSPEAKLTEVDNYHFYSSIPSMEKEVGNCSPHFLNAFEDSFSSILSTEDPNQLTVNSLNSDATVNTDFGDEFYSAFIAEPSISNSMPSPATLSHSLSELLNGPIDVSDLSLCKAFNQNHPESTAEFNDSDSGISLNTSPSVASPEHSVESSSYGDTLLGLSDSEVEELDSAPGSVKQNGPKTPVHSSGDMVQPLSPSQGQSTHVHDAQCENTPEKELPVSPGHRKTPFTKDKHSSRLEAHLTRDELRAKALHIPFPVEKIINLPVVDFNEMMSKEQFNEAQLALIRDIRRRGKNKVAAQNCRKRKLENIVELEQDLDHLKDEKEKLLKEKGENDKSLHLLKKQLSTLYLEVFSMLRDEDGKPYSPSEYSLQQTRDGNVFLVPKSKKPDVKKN
Nuclear factor NF-kappa-B p105 subunit (Homo sapiens), sequence (P19838 whole entry, looked up): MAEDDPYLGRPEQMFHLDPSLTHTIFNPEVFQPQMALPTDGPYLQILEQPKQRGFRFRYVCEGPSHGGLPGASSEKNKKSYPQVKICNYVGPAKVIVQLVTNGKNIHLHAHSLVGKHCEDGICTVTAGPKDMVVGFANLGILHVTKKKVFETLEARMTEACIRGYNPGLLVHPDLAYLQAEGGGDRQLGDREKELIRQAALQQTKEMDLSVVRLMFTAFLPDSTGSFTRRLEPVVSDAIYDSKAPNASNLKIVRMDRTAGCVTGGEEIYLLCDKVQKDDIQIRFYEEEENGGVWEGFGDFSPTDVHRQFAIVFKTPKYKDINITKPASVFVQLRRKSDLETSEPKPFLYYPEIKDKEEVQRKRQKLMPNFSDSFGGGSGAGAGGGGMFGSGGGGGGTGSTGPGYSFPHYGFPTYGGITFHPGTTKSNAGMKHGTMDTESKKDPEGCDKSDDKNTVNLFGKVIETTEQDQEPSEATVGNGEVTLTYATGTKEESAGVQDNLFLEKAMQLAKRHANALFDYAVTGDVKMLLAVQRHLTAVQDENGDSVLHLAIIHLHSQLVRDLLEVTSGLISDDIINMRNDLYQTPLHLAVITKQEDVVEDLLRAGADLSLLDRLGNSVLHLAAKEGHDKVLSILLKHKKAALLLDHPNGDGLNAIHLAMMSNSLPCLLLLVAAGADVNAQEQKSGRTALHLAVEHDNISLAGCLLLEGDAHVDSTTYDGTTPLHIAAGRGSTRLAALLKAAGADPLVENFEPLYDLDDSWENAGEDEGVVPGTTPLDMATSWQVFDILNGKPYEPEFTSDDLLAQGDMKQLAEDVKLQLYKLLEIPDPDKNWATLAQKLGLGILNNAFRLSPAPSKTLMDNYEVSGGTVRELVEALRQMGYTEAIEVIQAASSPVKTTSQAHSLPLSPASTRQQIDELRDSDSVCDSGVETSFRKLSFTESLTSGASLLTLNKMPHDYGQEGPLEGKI

CC(=O)c1ccc2c(c1)[C@H](NC(=O)c1ccc(F)cc1)[C@@H](O)C(C)(C)O2
not listed: [16] | [17] | [18] | [19]
inactive: all other assays above

O=C(NS(=O)(=O)/C=C/c1ccccc1)c1ccc(F)cc1Cl
active: [9] 21.3 µM | [12] 26.4 µM
not listed: [5]
inactive: all other assays above

CC1(C)C(=O)N(Br)C(=O)N1Br
not listed: [16] | [17]
inactive: all other assays above

Clc1nc(Cl)c(Cl)c(Cl)c1Cl
not listed: [17] | [18]
inactive: all other assays above

CCCCCCCCCCCCc1ccccc1
not listed: [5]
inactive: all other assays above

CC(C)(O)c1coc(S(=O)(=O)NC(=O)Nc2c3c(cc4c2CCC4)CCC3)c1
active: [9] 50 µM
not listed: [5] | [17] | [19]
inactive: all other assays above

CCOC(=O)c1ccc(C2CCC(NC[C@H](O)COc3ccc(O)c(NS(C)(=O)=O)c3)CC2)cc1 (stereo not given in full)
active: [2] 2.04 µM
not listed: [5] | [16] | [18]
inactive: all other assays above

CCCCC(CC)COC(=O)CCCCCCCCC(=O)OCC(CC)CCCC (stereo not given)
not listed: [5] | [16] | [17]
inactive: all other assays above

C1=CCCC=CCCC=CCC1
not listed: [5] | [17] | [19]
inactive: all other assays above

COc1cccc(-c2ccc(/C=C\CN3CCCCCC3)cc2Cl)c1
inactive: [6] | [10] | [18] | [13] | [14]
active: [1] 79.3 µM | [2] 45.2 µM | [3] 73.9 µM | [4] 70.6 µM | [7] 71.3 µM | MYC, MYC (gene 4609) 81.1 µM | [8] 69.3 µM | [9] 59 µM | [16] 45.2 µM | [11] 74.4 µM | [12] 74.1 µM | [15] 74.6 µM

Nc1cccc(N)c1
not listed: [5] | [17] | [18] | [19]
inactive: all other assays above

CC[C@H]1OC(=O)[C@H](C)[C@@H](O[C@H]2C[C@@](C)(OC)[C@@H](O)[C@H](C)O2)[C@H](C)[C@@H](O[C@@H]2O[C@H](C)C[C@H](N(C)C)[C@H]2O)[C@](C)(O)C[C@@H](C)C(=O)[C@H](C)[C@@H](O)[C@]1(C)O
not listed: [3] | [17] | [18] | [19]
inactive: all other assays above

O=C(O)CC(O)C(=O)O (stereo not given)
not listed: [5] | [16]
inactive: all other assays above
